According to PubChem BioAssay (NCI):
This is part of a sample that, as a whole, favours compounds with a hit. Of some 83,000 tested, about 20% had one in any assay.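 For each line, cells grew in 96-well plates with the test compound present at a single concentration for 48 hours.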 Unmarked numbers belong to inactive results. The source made the active and inactive calls. How the source made its calls: active means growth percent below 10; inactive means the rest.

Assays:
Assay in all cases: NCI-60 one-dose screen, 48 h (100 = growth as untreated, 0 = no growth, -100 = all killed)
T-47D breast = conditions: 10 µM unless noted
BT-549 breast = conditions: 10 µM unless noted
MDA-MB-435 melanoma = conditions: 10 µM unless noted
SW-620 colon = conditions: 10 µM unless noted
MCF7 breast = conditions: 10 µM unless noted
HCT-116 colon = conditions: 10 µM unless noted
HCC-2998 colon = conditions: 10 µM
KM12 colon = conditions: 10 µM unless noted

Row | SMILES | growth (T-47D breast) | growth (BT-549 breast) | growth (MDA-MB-435 melanoma) | growth (SW-620 colon) | growth (MCF7 breast) | growth (HCT-116 colon) | growth (HCC-2998 colon) | growth (KM12 colon)
1 | O=C(Cn1ccnc1)Nc1ccc(-c2nc3ccccc3s2)cc1 | 51.4% | 65.1% | 81.6% | 99.8% | 61.3% | 68.2% | 94.9% | 84.4%
2 | O=C(O)C1(Cc2cccc(Nc3nccs3)n2)CCC(Oc2cccc(Cl)c2F)CC1 (stereo not given) | 50.9% | 84.4% | 49.6% | 74.9% | 46.7% | 45% | 95.3% | 19.3%
3 | CN1CCN(c2ccc(OC(F)(F)F)c(Nc3ncc4c(n3)-c3c(c(C(N)=O)nn3CCO)CC4)c2)CC1 | 43.9% | 27.8% | -50.5% (active) | 9.76% (active) | 22.1% | 9.89% (active) | 17% | 9.34% (active)
4 | CCCCCCCC(=O)SCC/C=C/[C@@H]1CC(=O)NCc2cc(ccn2)C2=N[C@@](C)(CS2)C(=O)N[C@@H](C(C)C)C(=O)O1 | -6.31% (active) | 36.4% | -22.1% (active) | -1.73% (active) | 14.1% | -17.2% (active) | -67.8% (active) | -3.5% (active)
5 | Cc1cn(-c2cc(NC(=O)c3ccc(C)c(Nc4nccc(-c5cccnc5)n4)c3)cc(C(F)(F)F)c2)cn1 | 45.6% | 24.2% | -11.9% (active) | 60% | 12.8% | 42.6% | 63.8% | 30%
6 | CC(=O)C1=C(C)NC(SCc2nnc(-c3ccc(C)cc3)o2)=NC1c1ccc(F)cc1 (stereo not given) | 74.4% | 86.1% | 107% | 110% | 95.4% | 93.6% | 104% | 100%
7 | O=C1C=CC2(NN=C(c3ccccc3)N2c2cccc(Cl)c2)c2cccc(O)c21 (stereo not given) | 101% | 61.7% | -91.9% (active) | 82% | 62.5% | 54.8% | 90.8% | 64.9%
8 | N#Cc1c(-c2ccc(Cl)cc2)csc1NC(=O)Nc1cccc(C(F)(F)F)c1 | -5.74% (active) | 26.3% | 14.1% | 22.7% | 12.8% | 1.8% (active) | 19.9% | 12.9%
9 | CC1CCC(n2cnc3c(Cl)ncnc32)O1 (stereo not given) | 91.1% | 89.6% | 99.6% | 106% | 90.1% | 89.3% | 103% | 106%
10 | COCC(=O)NC/C=C/c1ccc2ncnc(Nc3ccc(Oc4ccc(C)nc4)c(C)c3)c2c1 | -0.662% (active) | 62% | 32.9% | 47.9% | 49.1% | 29.3% | 36.6% | 28.8%
11 | Cc1cc(C(=O)Nc2cc(Oc3ccc4nc(NC(=O)C5CC5)cn4n3)ccc2C)n(C)n1 | 53.4% | 30.1% | 34.3% | 15.2% | 33.7% | 6.14% (active) | 2.16% (active) | 12.2%
12 | O=C1CC(c2cccc(F)c2)c2c(n[nH]c2-c2ccc(Cl)cc2)N1 (stereo not given) | 55.8% | 92.4% | 99.5% | 114% | 96.5% | 74.4% | 102% | 91.7%
13 | O=C(O)c1ccc2c(c1)nc(Nc1cccc(Cl)c1)c1ccncc12 | -22.1% (active) | -5.65% (active) | 5.4% (active) | 6.63% (active) | 5.91% (active) | 3.79% (active) | 15.1% | 11.5%
14 | COc1c(C(NC(=O)c2ccccc2)c2sccc2C)cc(Cl)c2cccnc12 (stereo not given) | 90.8% | 97.1% | 108% | 100% | 100% | 84.1% | 112% | 104%
15 | COC(=O)[C@@H](NC(=O)[C@@H](OC)[C@@H]1Cc2cc3cc(OC4CC(OC5CC(O)C(O)C(C)O5)C(O)C(C)O4)c(C)c(O)c3c(O)c2C(=O)[C@H]1OC1CC(OC2CC(OC3CC(C)(O)C(O)C(C)O3)C(O)C(C)O2)C(O)C(C)O1)C(C)C (stereo not given in full) | 10.2% | -20.7% (active) | 18.9% | 16.6% | 6.73% (active) | 4.79% (active) | 11.2% | 4.63% (active)
16 | CCCCCCCCCCCC[n+]1ccccc1 | 4.67% (active) | -37.4% (active) | -16.5% (active) | 10.7% | 5.23% (active) | 6.26% (active) | 9.96% (active) | -48.1% (active)
17 | Cc1ccc(Nc2nccc(N(C)c3ccc4c(C)n(C)nc4c3)n2)cc1S(N)(=O)=O | 4.07% (active) | 25.8% | 19.3% | 19.3% | 32.3% | 3.7% (active) | -5.85% (active) | 15%
18 | Cc1nc(Nc2n[nH]c3c2CN(C(=O)N[C@H](CN(C)C)c2ccccc2)C3(C)C)c2sccc2n1 | -25.2% (active) | -42.5% (active) | -66.2% (active) | 1.22% (active) | -3.74% (active) | -9.97% (active) | -55.1% (active) | -12.7% (active)
19 | COc1ccc(Cl)c(Nc2nc3ccccc3nc2NS(=O)(=O)c2cccc(NC(=O)C(C)(C)N)c2)c1 | -19.8% (active) | 28% | 53.5% | 65.7% | 20.3% | 47% | 54.8% | 53.1%
20 | COc1cccc(NC(=O)Nc2ccc(Nc3ncnc4sc5c(c34)CCN(C(=O)CCl)C5)cc2)c1 | 86.6% | 99.1% | 109% | 102% | 87.3% | 93.5% | 115% | 98.1%
21 | O=C(Nc1ccc(Nc2ncnc3sc4c(c23)CCOC4)cc1)Nc1ccc(Cl)c(C(F)(F)F)c1 | 81.8% | 89.1% | 99.1% | 121% | 90.5% | 77.5% | 106% | 86.4%
22 | FC(F)(F)c1ccc(CNc2ccc(Cc3c[nH]c4ncc(Cl)cc34)cn2)cn1 | -1.92% (active) | 26.3% | 6.37% (active) | 19% | 13.6% | 15.4% | 18.1% | 7.06% (active)
23 | CC(C)[C@@H](C)/C=C/[C@@H](C)[C@H]1CCC2=C3C=CC4=CC(=O)CC[C@]4(C)[C@H]3CC[C@@]21C | 91.3% | 102% | 103% | 109% | 93.6% | 93% | 112% | 104%
24 | Cc1nn(-c2nc3ccccc3[nH]2)c2c1C(c1ccc(O)cc1)CC(=O)N2 (stereo not given) | 88.7% | 92.7% | 104% | 93.5% | 109% | 101% | 123% | 60.3%
25 | Cc1ccccc1Nc1nc2nonc2nc1Nc1cccc(C)c1C | 16.2% | 51.7% | 55.7% | 77% | 43.3% | 43% | 67.5% | 53.8%
26 | COc1ccc(-c2ccc3ncc4c(c3c2)n(-c2ccc(N3CCNCC3)c(C(F)(F)F)c2)c(=O)n4C)cn1 | -66.9% (active) | -63.6% (active) | -88.3% (active) | -78.4% (active) | -63% (active) | -69.8% (active) | -93.2% (active) | -95.8% (active)
27 | CN1CC[C@H](c2c(O)cc(O)c3c(=O)cc(-c4ccccc4Cl)oc23)[C@H](O)C1 | 0.506% (active) | -8.28% (active) | -73.3% (active) | 0.889% (active) | 4.72% (active) | 4.7% (active) | -21.1% (active) | 3.91% (active)
28 | CCN(CC)CCNc1ccc(N=Nc2cnc3ccccc3c2)c2ccccc12 | -38.8% (active) | 27.5% | -33.2% (active) | -84.4% (active) | -79.2% (active) | -94.8% (active) | -95.4% (active) | -87.3% (active)
29 | CC(C)(C)c1nc(-c2cccc(NS(=O)(=O)c3c(F)cccc3F)c2F)c(-c2ccnc(N)n2)s1 | 92.6% | 118% | 87.3% | 73.3% | 79.7% | 48.1% | 85.1% | 44.6%
30 | CC(=O)O[C@]1(C)C[C@H](O)[C@]2(O)C=CO[C@H](O[C@@H]3O[C@H](CO)[C@@H](O)[C@H](O)[C@H]3O)[C@@H]21 | 92% | 94.6% | 102% | 113% | 94.4% | 98.1% | 116% | 95.1%
